Reference: the supplement of paper PMC7380943
± gives the standard deviation of the averaged measurements.

Key:
[1] = test system: CLZ3 (HCA2 human fibroblast dual HR-NHEJ reporter); experiment: NHEJ repair efficiency (GFP+ cells) relative to control (log10 fold); higher = more non-homologous end joining; settings: 5 µM; doxycycline 0.5 ug/mL
[2] = test system: CLZ3 (HCA2 human fibroblast dual HR-NHEJ reporter); experiment: HR repair efficiency (tdTomato+ cells) relative to control (log10 fold); higher = more homologous recombination; settings: 5 µM; doxycycline 0.5 ug/mL
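For HR repair efficiency (tdTomato+ cells) relative to control in this document: compound given one day before doxycycline, which switches on I-SceI endonuclease expression to create double-strand breaks within the integrated reporter.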
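For NHEJ repair efficiency (GFP+ cells) relative to control in this document: compound given one day ahead of doxycycline, which switches on I-SceI endonuclease to cut the chromosomally integrated reporter and create DSBs.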

COc1c2c(cc3oc(CO)cc(=O)c13)O[C@H](C(C)(C)O)C2 [Cimifugin]
NHEJ repair efficiency (log10) [1]: 0.0139
HR repair efficiency (log10) [2]: -0.0036

CC1=C[C@]2(O)O[C@@]3(CC2=C(C)C)[C@@H](C)CC[C@@H]13 [Curcumenol]
NHEJ repair efficiency (log10) [1]: 0.129
HR repair efficiency (log10) [2]: 0.132

c1cc2c(cc1O[C@H]1OC[C@H]3[C@@H]1CO[C@@H]3c1ccc3c(c1)OCO3)OCO2 [Sesamolin]
NHEJ repair efficiency (log10) [1]: 0.101
HR repair efficiency (log10) [2]: 0.22

CC(C)=CCC12Oc3cc(O)ccc3C1(O)Oc1cc(O)c([C@H]3C=C(C)C[C@@H](c4ccc(O)cc4O)[C@@H]3C(=O)c3ccc(O)cc3O)c(O)c1C2=O (some centres not stated) [Sanggenon D]
NHEJ repair efficiency (log10) [1]: -0.0219
HR repair efficiency (log10) [2]: -0.176

NCC(=O)O [Aminoacetic acid]
NHEJ repair efficiency (log10) [1]: 0.185
HR repair efficiency (log10) [2]: 0.151

Oc1cc(O)c2c(c1)OC(c1ccc(O)c(O)c1)C(O)C2 (single isomer, unassigned; (+)) [(+)-Catechin]
NHEJ repair efficiency (log10) [1]: 0.0406
HR repair efficiency (log10) [2]: -0.0449

C/C=C(/C)C(=O)OC(C)(C)[C@@H]1Cc2c(ccc3ccc(=O)oc23)O1 [Columbianadin]
NHEJ repair efficiency (log10) [1]: -0.0553
HR repair efficiency (log10) [2]: -0.0376

COc1ccc(/C=C/C(=O)O)cc1O [Isoferulic Acid]
NHEJ repair efficiency (log10) [1]: -0.101
HR repair efficiency (log10) [2]: 0.0607

CC(C)=CCC/C(C)=C/C=C/C(C)=C/C=C/C(C)=C/C=C/C=C(C)/C=C/C=C(C)/C=C/C=C(\C)CCC=C(C)C [Lycopene]
NHEJ repair efficiency (log10) [1]: -0.109
HR repair efficiency (log10) [2]: 0.0372

O=Cc1ccc(O)c(O)c1 [Protocatechuic aldehyde]
NHEJ repair efficiency (log10) [1]: -0.212
HR repair efficiency (log10) [2]: -0.256

C[C@@H]1C(=O)O[C@H](C)[C@H]1C[C@@H](O)[C@](C)(O)[C@H]1CC[C@@]2(O)C3=CC(=O)[C@@H]4C[C@@H](O)[C@@H](O)C[C@]4(C)[C@H]3CC[C@]12C [Cyasterone]
NHEJ repair efficiency (log10) [1]: 0.00995
HR repair efficiency (log10) [2]: 0.0455

OC[C@H]1OC(O)[C@H](O)[C@@H](O)[C@H]1O (stereo partly drawn) [D-Galactose]
NHEJ repair efficiency (log10) [1]: 0.00385
HR repair efficiency (log10) [2]: -0.0597

CC(C)=CCC[C@](C)(O)[C@H]1CC[C@]2(C)[C@@H]1[C@H](O)C[C@@H]1[C@@]3(C)CC[C@H](O[C@@H]4O[C@H](CO)[C@@H](O)[C@H](O)[C@H]4O[C@@H]4O[C@H](CO)[C@@H](O)[C@H](O)[C@H]4O)C(C)(C)[C@@H]3CC[C@]12C [R-Ginsenoside Rg3]
NHEJ repair efficiency (log10) [1]: 0.0761
HR repair efficiency (log10) [2]: -0.0174

CC1(C)O[C@H]1COc1c2ccoc2cc2oc(=O)ccc12 [Oxypeucedanin]
NHEJ repair efficiency (log10) [1]: 0.0689
HR repair efficiency (log10) [2]: 0.0078

C[C@@H]1O[C@@H](OC[C@H]2O[C@@H](Oc3cc(O)c4c(c3)O[C@H](c3ccc(O)c(O)c3)CC4=O)[C@H](O)[C@@H](O)[C@@H]2O)[C@H](O)[C@H](O)[C@H]1O [Eriocitrin]
NHEJ repair efficiency (log10) [1]: 0.00276
HR repair efficiency (log10) [2]: -0.0151

CCCCCCCCCCCCCCCC(=O)O [Palmitic Acid]
NHEJ repair efficiency (log10) [1]: 0.0513
HR repair efficiency (log10) [2]: 0.0657

COC(=O)C1=CO[C@@H](O[C@@H]2O[C@H](CO)[C@@H](O)[C@H](O)[C@H]2O)[C@@H]2[C@@H](C)[C@@H](O)C[C@H]12 [Loganin]
NHEJ repair efficiency (log10) [1]: 0.226
HR repair efficiency (log10) [2]: 0.191

COc1cc2c(cc1O)C[C@H]1c3cc(O)c(OC)cc3CC[N@@+]1(C)C2 [Phellodendrine]
NHEJ repair efficiency (log10) [1]: 0.199
HR repair efficiency (log10) [2]: -0.099

COc1ccc(-c2oc3cc(O)cc(O)c3c(=O)c2O)cc1 [Kaempferide]
NHEJ repair efficiency (log10) [1]: -0.0948
HR repair efficiency (log10) [2]: -0.167

CC(C)=CCOc1c2ccoc2cc2oc(=O)ccc12 [Isoimperatorin]
NHEJ repair efficiency (log10) [1]: -0.032 ± 0.014
HR repair efficiency (log10) [2]: 0.0188 ± 0.0059

Cc1c(O)cc2c(c1O)C(=O)c1ccc(O)c(O)c1C2=O [3-Hydroxymorindone]
NHEJ repair efficiency (log10) [1]: -0.105
HR repair efficiency (log10) [2]: 0.0716

C[C@@H]1O[C@@H](O[C@H]2[C@H](OC(=O)[C@]34CCC(C)(C)C[C@H]3C3=CC[C@@H]5[C@@]6(C)C[C@H](O)[C@H](O[C@@H]7O[C@H](CO)[C@@H](O)[C@H](O)[C@H]7O)C(CO)(CO)[C@@H]6CC[C@@]5(C)[C@]3(C)C[C@H]4O)OC[C@H](O)[C@@H]2O)[C@H](O)[C@H](O)[C@H]1O[C@@H]1OC[C@@H](O)[C@H](O[C@@H]2OC[C@](O)(CO)[C@H]2O)[C@H]1O [Platycodin D]
NHEJ repair efficiency (log10) [1]: -0.142
HR repair efficiency (log10) [2]: -0.287

C/C1=C\CC[C@]23O[C@H]2[C@@H](OC3=O)c2c(C)coc2C1 [Linderane]
NHEJ repair efficiency (log10) [1]: -0.0245
HR repair efficiency (log10) [2]: 0.0607

COc1cc2c(cc1OC)[C@H]1[C@@H](C)c3ccc(OC)c(OC)c3CN1CC2 [Corydaline]
NHEJ repair efficiency (log10) [1]: -0.196
HR repair efficiency (log10) [2]: -0.191

Cn1c(=O)c2c(ncn2CC2OCCO2)n(C)c1=O [Doxofylline]
NHEJ repair efficiency (log10) [1]: 0.101
HR repair efficiency (log10) [2]: 0.0399

CN1Cc2c(ccc3c2OCO3)[C@@]2(C)[C@@H](O)Cc3cc4c(cc3[C@@H]12)OCO4 [Corynoline]
NHEJ repair efficiency (log10) [1]: -0.128
HR repair efficiency (log10) [2]: -0.201
